FBPA coupling cs = qHTS Assay for Inhibitors of Fructose-1,6-bisphosphate Aldolase from Giardia Lamblia: Coupling assay counterscreen; coupling enzyme system counterscreen, AmpLite Red fluorescence; activity change, negative = inhibition, % at 58.2 µM, hits read low; hit rate 0.67% among 290,000; AID 2472, 2010; in the data active = activity change below about -30%
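Counterscreen lacking aldolase: glyceraldehyde-3-phosphate coupling-enzyme reagent preincubated 10 min at RT with compound (at 57.5 uM final), then substrate/coupling system with AmpLite Red added; fluorescence read at 525/598 nm after 20 min RT.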
Tau fibril FP = qHTS for Inhibitors of Tau Fibril Formation, Fluorescence Polarization | Microtubule-associated protein tau (Homo sapiens), P10636 | K18 P301L tau heparin fibrillization, Alexa594 FP, 6 h | Potency, µM (doses to about 57.7 µM), inactives show at the highest dose activity, negative = inhibition, usual class: inhibitors | hit rate 0.39% among 280,000 | AID 1468, 2008; note: potency is the fitted concentration of half-maximal effect; nearly all actives have a fitted effect of over 55% in size
Target sequence (P10636 561-689 P618L limits assumed): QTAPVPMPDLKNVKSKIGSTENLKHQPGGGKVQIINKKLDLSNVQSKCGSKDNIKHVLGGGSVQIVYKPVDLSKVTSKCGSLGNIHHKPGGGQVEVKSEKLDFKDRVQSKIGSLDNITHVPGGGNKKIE
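Read-out: fluorescence polarization of Alexa 594-labeled tau (0.24 uM), 555 nm excitation, 632 nm emission. Mixtures held 15 uM unlabeled K18 P301L, compound and 20 uM heparin, pH 7 acetate buffer, incubated 6 hr at 37 C.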
Tau fluor cs = Counterscreen qHTS for Inhibitors of Tau Fibril Formation, Fluorescence Polarization; Potency, µM (highest dose often 57.7 µM), without a hit: at the top dose activity change, negative = decrease; hit rate 0.93% among 280,000; tau K18 P301L Alexa594 fluorescence, heparin fibrillization; note: potency is the fitted concentration of half-maximal effect; nearly all actives have a fitted effect of over 55% in size
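Human tau K18 P301L (15 uM unlabeled, 0.24 uM Alexa 594-labeled) in 100 mM sodium acetate pH 7 with 20 uM heparin, 6 hr at 37 C. ThT 30 uM added, 1 hr ambient; Alexa 594 FP and total fluorescence read at 555/632 nm.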
Tau fibril ThT = qHTS for Inhibitors of Tau Fibril Formation, Thioflavin T Binding. recombinant tau K18 P301L (four-repeat tau fragment), heparin-induced fibrillization, ThT fluorescence. AID 1460, 2008. Microtubule-associated protein tau (Homo sapiens), P10636. hit rate 2.1% among 270,000. Potency, µM (series often up to 57.4 µM), for inactives: at the top dose activity, negative = inhibition, usual class: inhibitors; note: potency is the fitted concentration of half-maximal effect; nearly all actives have a fitted effect of over 55% in size
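Recombinant human tau K18 fragment […] carrying P301L, 15 uM unlabeled plus 0.24 uM Alexa 594-labeled, was fibrillized with 20 uM heparin in 100 mM sodium acetate pH 7 for 6 hr at 37 C; 30 uM ThT fluorescence read after 1 hr.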
An asterisk follows results filed as active; ? = inconclusive; · = no result shown; ! = not confirmed by another sample; [ ] = remark or other dose. Rows were chosen to be rich in hits. Some 2.7% of all compounds tested hit in one or more screens of this group. Unless noted, calls come from the whole dose curve; as a rule, active = well fitted curve in the direction sought with a large enough effect; inconclusive = small, poorly fitted or top-dose-only effect, or another doubt; inactive = no such curve, though single readings can be large; an effect the other way counts as inactive or inconclusive. % is set by controls: 0 for no effect and ±100 for the full control effect.

SMILES	FBPA coupling cs	Tau fibril FP	Tau fluor cs	Tau fibril ThT
O=C1Nc2ccccc2/C1=N/N=C/c1ccc(-c2ccc([N+](=O)[O-])cc2)o1	0	3%	-28%	2.8µM*
CC(C)(C)c1cc(CN2CCCCC2)cc(C(C)(C)C)c1O	-56*	1%	0%	2%
O=C(NCc1cccs1)c1cccc(Nc2nc3ccc(Br)cc3[nH]2)c1	1	?	7.9µM*[quencher]	?
CC(=O)Nc1ccc(S(=O)(=O)NC2=NCN(CCO)CN2)cc1	·	-6%	-9%	-3%
C(=N\Nc1nc2ccccc2[nH]1)/c1cccs1	-9	18µM*	?	5µM*
CCOc1cc(C(=O)N2CC(=O)Nc3ccc(C)cc3C2c2ccccc2)cc(OCC)c1OCC (configuration not stated)	·	4%	-8%	-12%
COc1ccc(C(C)=O)cc1CSc1ccc2c(c1)OCCO2	1	·	·	·
COc1ccc2[nH]cc(CCNc3ncnc4ccc(-c5ccccc5C#N)cc34)c2c1	0	14%	14µM*[quencher]	?
CCC(=O)Nc1nnc(S(=O)(=O)N2CCc3ccccc32)s1	3	-9%	-30%	18µM*
CCn1c2ccc(C)cc2c2nnc(NN)nc21	-6	-13%	-5%	?
Cc1ccc(NC(=O)C2CCCN2S(=O)(=O)c2ccc3nc(-c4ccccc4)[nH]c3c2)cc1F (configuration not stated)	·	?	28µM*[quencher]	-11%
O=C1/C(=C/c2c[nH]c3ccccc23)CCC/C1=C\c1c[nH]c2ccccc12	-8	8%	7.9µM*[quencher]	?
CCOc1cc(/C=N\NC(=O)Cc2ccccc2)ccc1OCC(=O)Nc1ccc(C)c(C)c1	-1	-2%	-11%	-12%
COc1ccccc1NC(=O)N1CCCC1	-1	0%	7%	8%
C/C(=N\Nc1ccc([N+](=O)[O-])cc1)c1ccco1	-2	9%	?	5µM*
COc1ccc2cc3[n+](cc2c1OC)CCc1cc2c(cc1-3)OCO2	-36*!	-10%	-9%	18µM*
COc1ccccc1NC(=O)c1c(N=Cc2c(O)ccc3ccccc23)cnn1C	-40*	?	?	?
COc1ccc(-c2csc(Nc3ccc(C)cn3)n2)cc1OC	-4	11%	?	13µM*
Cc1nc(N=Nc2cc([N+](=O)[O-])ccc2Cl)c(COP(=O)(O)O)c(C=O)c1O	0	·	·	·
O=c1c2c3c(sc2nc(NCCO)n1Cc1ccco1)CCCCC3	-2	16%	?	?
COc1ccc(Nc2cc(C)c3cc(NC(=O)c4cc(OC)cc(OC)c4)ccc3n2)cc1	·	?	13µM*[quencher]	11µM*
CN1CCc2c(sc(/N=C/c3cc(Cl)ccc3O)c2C#N)C1	-2	0%	-28%	?
CCC(C)(C)n1nnnc1C(c1cc2cc(C)ccc2[nH]c1=O)N1CCCc2ccccc21 (configuration not stated)	-19	0%	-20%	?
COC(=O)C1=C[C@@H](C(=O)OC)C2C3=C(C(=O)[C@]2(C)NC(=O)c2ccccc2)[C@H](C)n2c(=O)n(C)c(=O)n2[C@@H]3C1 (some centres not stated)	5	·	·	·
COc1cccc(C2CC(=O)Nc3c2c(=O)n(C)c2nc4ccccc4n32)c1 (configuration not stated)	·	5%	4%	9%
SMILES	FBPA coupling cs	Tau fibril FP	Tau fluor cs	Tau fibril ThT
Cc1ccc(S(=O)(=O)N2CCCC2C(=O)OCc2ccco2)cc1 (configuration not stated)	-1	?	-14%	28µM*
c1ccc2c(c1)Nc1ccncc1S2	-3	14%	?	?
C/C(=C\c1cccc(Cl)c1Cl)C(=O)c1c(C)cc(C)[nH]c1=O	0	·	·	·
Nc1nc(-c2ccc3c(c2)OCCO3)cs1	-1	?	-26%	?
Cc1cc(C)cc(N=Cc2[nH]c3ccc(Br)c(Cl)c3c2O)c1	-19	7%	?	?
Cn1cnnc1Sc1ccc(/C=C/C(=O)c2ccc(O)cc2)cc1[N+](=O)[O-]	0	2%	?	14µM*
COc1ccc(NCc2cccn2-c2nnc(N3CCCCC3)s2)cc1OC	·	-3%	-20%	?
CCOC(=O)C1=C(C)NC2=C(C(=O)c3ccccc32)C1c1ccc(O)cc1 (configuration not stated)	5	11%	?	10µM*
Cc1ccc(NC(=O)CNc2ccc(Cl)c(Cl)c2)cc1S(=O)(=O)N(C)C	0	-6%	16µM*[quencher]	-4%
Cc1ccc(CNS(=O)(=O)c2cc(C(=O)Nc3cccc(C(F)(F)F)c3)ccc2F)cc1	·	14µM*	?	22%
CN(C)c1ccc(CNC(=O)c2cccn2-c2nnc(N3CCCCC3)s2)cc1	·	11%	-5%	-6%
CCOc1ccc2nc(NC(=O)Nc3cccs3)sc2c1	-2	?	14µM*[quencher]	?
O=[N+]([O-])c1ccc(-c2ccc(/C=N/Nc3nc(NCc4ccccc4)nc(N4CCOCC4)n3)o2)cc1	-1	?	?	2.8µM*
CC[C@@H]1C(c2cccc(C)c2)=NN(c2ccc(Br)cc2)[C@H]1C(=O)N1CCOC1=O	-2	-14%	8.9µM*[quencher]	?
COc1ccc(NC(=S)N/N=C2\CC(C)(C)Oc3ccc(O)cc32)cc1	-3	-4%	28µM*[quencher]	?
CCCc1nn2c(=O)cc(COC(=O)c3ccc(NC(=O)COc4ccccc4)cc3)nc2s1	·	7%	4%	6%
Fc1ccc(-c2cnn3c(-c4ccncc4)ccnc23)cc1	1	3%	-2%	3.2µM*
CCOC(=O)c1ccc(CN(Cc2ccccc2C)S(=O)(=O)c2ccc(C(C)(C)C)cc2)cc1	·	-9%	-2%	-2%
COC(=O)NC(c1cccc(C)c1)[C@]1(C(C)=O)CCCC1=O (some centres not stated)	-2	0%[11.6 µM]	-8%[11.6 µM]	-12%[11.5 µM]
Cc1cccc(N/N=C/c2ccccc2O)c1	-2	?	16µM*[quencher]	?
O=[N+]([O-])c1ccc2nc(/C=C/c3ccc(Cl)cc3)[nH]c2c1	-16	-2%	?	13µM*

Screening data as filed in PubChem BioAssay.
